Measured values published in PubChem BioAssay AID743332 (Broad Institute, 2014).
Measured potencies and affinities stand elsewhere. Calls of active or inactive are those of the source.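 Rule for the calls: active = at least 35% decrease in signal relative to neutral control well mean; inactive = the rest, opposite-direction activity included.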

These compounds were tested against Caspase-6 (Homo sapiens) (UniProt P55212) (assay: inhibition of CASP6 peptide cleavage – biochemical, VEID-R110 fluorescence, dry powder retest, dose response (AID 743332)). Conditions: purified caspase-6, Z-VEID-R110 cleavage fluorescence; series mostly up to 35 µM.
Chain of Caspase-6 (Homo sapiens) (P55212 24-179 limits assumed): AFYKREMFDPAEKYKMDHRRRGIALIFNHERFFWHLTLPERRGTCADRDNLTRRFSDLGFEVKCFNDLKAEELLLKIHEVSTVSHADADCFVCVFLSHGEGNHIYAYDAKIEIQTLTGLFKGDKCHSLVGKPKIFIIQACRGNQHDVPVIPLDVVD
Chain of Caspase-6 (Homo sapiens) (P55212 194-293 limits assumed): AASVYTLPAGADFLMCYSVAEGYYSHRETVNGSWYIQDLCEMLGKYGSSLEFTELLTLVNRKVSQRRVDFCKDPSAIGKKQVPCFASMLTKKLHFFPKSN

SMILES | outcome
O=C(c1ccccc1)N1CCN(S(=O)(=O)c2cccnc2)CC1 | inactive
Cc1ccc(C(=O)N2CCN(S(=O)(=O)c3ccc4c(c3)OCCO4)CC2)cc1 | inactive
Cc1ccc(C(=O)N2CCCN(S(=O)(=O)c3ccc(C)cc3)CC2)cc1 | inactive
[O-][n+]1c2c(nn1-c1ccccc1Cl)-c1nonc1CC2 | inactive
Cc1cccc(C(=O)N2CCCN(S(=O)(=O)c3ccc4c(c3)OCCO4)CC2)c1 | inactive
O=C(c1ccccc1)N1CCN(S(=O)(=O)c2ccc(Cl)cc2)CC1 | inactive
Cc1ccc(S(=O)(=O)N2CCCN(C(=O)c3ccoc3)CC2)cc1 | inactive
CC(=O)Nc1ccc(S(=O)(=O)N2CCN(C(=O)c3ccccc3)CC2)cc1 | inactive
Cc1ccc(S(=O)(=O)N2CCN(C(=O)c3ccco3)CC2)cc1 | inactive
Cc1ccc(C(=O)N2CCN(S(=O)(=O)c3ccccc3)CC2)cc1 | inactive
CC(=O)Nc1ccc(S(=O)(=O)N2CCN(C(=O)c3ccc(C)cc3)CC2)cc1 | inactive
O=C(c1ccccc1)N1CCCC(NS(=O)(=O)c2ccccc2)C1 (stereo not drawn) | inactive
COc1ccc(C(=O)N2CCN(S(=O)(=O)c3ccccc3)CC2)cc1 | inactive
O=C(c1cccs1)N1CCN(S(=O)(=O)c2ccccc2)CC1 | inactive
[O-][n+]1c2c(nn1-c1ccccc1)-c1nonc1CC2 | inactive
O=C(c1cccnc1)N1CCN(S(=O)(=O)c2cccnc2)CC1 | inactive
CC(=O)N1CCCc2cc(S(=O)(=O)N3CCN(C(=O)C4COc5ccccc5O4)CC3)ccc21 (stereo not drawn) | inactive
O=C(C1COc2ccccc2O1)N1CCN(S(=O)(=O)c2ccccc2)CC1 (stereo not drawn) | inactive
